Article PMC9911399, “Two distinct binding modes provide the RNA-binding protein RbFox with extraordinary sequence specificity”
Where a chain is given by its changes, count along the chain named. Over roughly 16,000 sequences, “ka relative to ugcaugu” has its median near 0.096; the highest 2% begin near 0.35. This is one part of a sample in which the highest values are shown more often than they occur.

T1: RBFOX1 RRM RbFoxmut (Fox-RRM*) (Homo sapiens, UniProt Q9NWB1 109-208, R118D;E147R;N151S;E152T)
T1 sequence: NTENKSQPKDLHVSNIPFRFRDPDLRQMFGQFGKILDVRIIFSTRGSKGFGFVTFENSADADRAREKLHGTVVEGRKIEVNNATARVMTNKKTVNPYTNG

B1: CUGAGUG (DNA:RNA)
RNA: GGGAGACCGGAAUUCAGAUUGUCCCUGAGUGUUAAAUCCCGUCGUAGCCACCA
DNA 1: CAATCTGAATTCCGGTCTCCC
DNA 2: TGGTGGCTACGACGGGATT
B2: UCACCCA (DNA:RNA)
RNA: GGGAGACCGGAAUUCAGAUUGUCCUCACCCAUUAAAUCCCGUCGUAGCCACCA
DNA 1: CAATCTGAATTCCGGTCTCCC
DNA 2: TGGTGGCTACGACGGGATT
B3: UAGGGAC (DNA:RNA)
RNA: B1 RNA with C25U, U26A, A28G, U30A, G31C
DNA 1: CAATCTGAATTCCGGTCTCCC
DNA 2: TGGTGGCTACGACGGGATT
B4: ACCAGGG (DNA:RNA)
RNA: B1 RNA with C25A, U26C, G27C, U30G
DNA 1: CAATCTGAATTCCGGTCTCCC
DNA 2: TGGTGGCTACGACGGGATT
B5: ACCGAGG (DNA:RNA)
RNA: B1 RNA with C25A, U26C, G27C, A28G, G29A, U30G
DNA 1: CAATCTGAATTCCGGTCTCCC
DNA 2: TGGTGGCTACGACGGGATT
B6: GAGGAGG (DNA:RNA)
RNA: B1 RNA with C25G, U26A, A28G, G29A, U30G
DNA 1: CAATCTGAATTCCGGTCTCCC
DNA 2: TGGTGGCTACGACGGGATT
B7: AGGGGGG (DNA:RNA)
RNA: B1 RNA with C25A, U26G, A28G, U30G
DNA 1: CAATCTGAATTCCGGTCTCCC
DNA 2: TGGTGGCTACGACGGGATT
B8: AGGGUUG (DNA:RNA)
RNA: B1 RNA with C25A, U26G, A28G, G29U
DNA 1: CAATCTGAATTCCGGTCTCCC
DNA 2: TGGTGGCTACGACGGGATT
B9: CAGGUUG (DNA:RNA)
RNA: B1 RNA with U26A, A28G, G29U
DNA 1: CAATCTGAATTCCGGTCTCCC
DNA 2: TGGTGGCTACGACGGGATT
B10: CCCCAGG (DNA:RNA)
RNA: B1 RNA with U26C, G27C, A28C, G29A, U30G
DNA 1: CAATCTGAATTCCGGTCTCCC
DNA 2: TGGTGGCTACGACGGGATT
B11: GAGGUUG (DNA:RNA)
RNA: B1 RNA with C25G, U26A, A28G, G29U
DNA 1: CAATCTGAATTCCGGTCTCCC
DNA 2: TGGTGGCTACGACGGGATT
B12: CACCAGG (DNA:RNA)
RNA: B1 RNA with U26A, G27C, A28C, G29A, U30G
DNA 1: CAATCTGAATTCCGGTCTCCC
DNA 2: TGGTGGCTACGACGGGATT
B13: UCCCCAC (DNA:RNA)
RNA: B2 RNA with A27C, C30A, A31C
DNA 1: CAATCTGAATTCCGGTCTCCC
DNA 2: TGGTGGCTACGACGGGATT
B14: CUACCCG (DNA:RNA)
RNA: B2 RNA with U25C, C26U, A31G
DNA 1: CAATCTGAATTCCGGTCTCCC
DNA 2: TGGTGGCTACGACGGGATT
B15: GUGUCAG (DNA:RNA)
RNA: B1 RNA with C25G, A28U, G29C, U30A
DNA 1: CAATCTGAATTCCGGTCTCCC
DNA 2: TGGTGGCTACGACGGGATT
B16: AUACAAG (DNA:RNA)
RNA: B1 RNA with C25A, G27A, A28C, G29A, U30A
DNA 1: CAATCTGAATTCCGGTCTCCC
DNA 2: TGGTGGCTACGACGGGATT
B17: CAAUGCG (DNA:RNA)
RNA: B1 RNA with U26A, G27A, A28U, U30C
DNA 1: CAATCTGAATTCCGGTCTCCC
DNA 2: TGGTGGCTACGACGGGATT
B18: GGGAUGA (DNA:RNA)
RNA: B1 RNA with C25G, U26G, G29U, U30G, G31A
DNA 1: CAATCTGAATTCCGGTCTCCC
DNA 2: TGGTGGCTACGACGGGATT
B19: CGCGCUU (DNA:RNA)
RNA: B1 RNA with U26G, G27C, A28G, G29C, G31U
DNA 1: CAATCTGAATTCCGGTCTCCC
DNA 2: TGGTGGCTACGACGGGATT
B20: AGAAGCG (DNA:RNA)
RNA: B1 RNA with C25A, U26G, G27A, U30C
DNA 1: CAATCTGAATTCCGGTCTCCC
DNA 2: TGGTGGCTACGACGGGATT
B21: CUCCUCC (DNA:RNA)
RNA: B1 RNA with G27C, A28C, G29U, U30C, G31C
DNA 1: CAATCTGAATTCCGGTCTCCC
DNA 2: TGGTGGCTACGACGGGATT
B22: UGCAUCU (DNA:RNA)
RNA: B2 RNA with C26G, A27C, C28A, C29U, A31U
DNA 1: CAATCTGAATTCCGGTCTCCC
DNA 2: TGGTGGCTACGACGGGATT
B23: UGCAAUC (DNA:RNA)
RNA: B1 RNA with C25U, U26G, G27C, G29A, G31C
DNA 1: CAATCTGAATTCCGGTCTCCC
DNA 2: TGGTGGCTACGACGGGATT
B24: CUGCAGA (DNA:RNA)
RNA: B1 RNA with A28C, G29A, U30G, G31A
DNA 1: CAATCTGAATTCCGGTCTCCC
DNA 2: TGGTGGCTACGACGGGATT
B25: CUGCAUC (DNA:RNA)
RNA: B1 RNA with A28C, G29A, G31C
DNA 1: CAATCTGAATTCCGGTCTCCC
DNA 2: TGGTGGCTACGACGGGATT
B26: UGAAUCU (DNA:RNA)
RNA: B2 RNA with C26G, C28A, C29U, A31U
DNA 1: CAATCTGAATTCCGGTCTCCC
DNA 2: TGGTGGCTACGACGGGATT
B27: CCUGCAU (DNA:RNA)
RNA: B2 RNA with U25C, A27U, C28G, C30A, A31U
DNA 1: CAATCTGAATTCCGGTCTCCC
DNA 2: TGGTGGCTACGACGGGATT
B28: AGCAGCA (DNA:RNA)
RNA: B1 RNA with C25A, U26G, G27C, U30C, G31A
DNA 1: CAATCTGAATTCCGGTCTCCC
DNA 2: TGGTGGCTACGACGGGATT
B29: ACAAAUC (DNA:RNA)
RNA: B1 RNA with C25A, U26C, G27A, G29A, G31C
DNA 1: CAATCTGAATTCCGGTCTCCC
DNA 2: TGGTGGCTACGACGGGATT
B30: UUGGAUC (DNA:RNA)
RNA: B1 RNA with C25U, A28G, G29A, G31C
DNA 1: CAATCTGAATTCCGGTCTCCC
DNA 2: TGGTGGCTACGACGGGATT
B31: UUGGAGA (DNA:RNA)
RNA: B1 RNA with C25U, A28G, G29A, U30G, G31A
DNA 1: CAATCTGAATTCCGGTCTCCC
DNA 2: TGGTGGCTACGACGGGATT
B32: UUGGAUG (DNA:RNA)
RNA: B1 RNA with C25U, A28G, G29A
DNA 1: CAATCTGAATTCCGGTCTCCC
DNA 2: TGGTGGCTACGACGGGATT
B33: GUGGAUU (DNA:RNA)
RNA: B1 RNA with C25G, A28G, G29A, G31U
DNA 1: CAATCTGAATTCCGGTCTCCC
DNA 2: TGGTGGCTACGACGGGATT
B34: GUGGAUG (DNA:RNA)
RNA: B1 RNA with C25G, A28G, G29A
DNA 1: CAATCTGAATTCCGGTCTCCC
DNA 2: TGGTGGCTACGACGGGATT
B35: GUGGAUC (DNA:RNA)
RNA: B1 RNA with C25G, A28G, G29A, G31C
DNA 1: CAATCTGAATTCCGGTCTCCC
DNA 2: TGGTGGCTACGACGGGATT
B36: GUGGAGA (DNA:RNA)
RNA: B1 RNA with C25G, A28G, G29A, U30G, G31A
DNA 1: CAATCTGAATTCCGGTCTCCC
DNA 2: TGGTGGCTACGACGGGATT
B37: GCGUGGA (DNA:RNA)
RNA: B1 RNA with C25G, U26C, A28U, U30G, G31A
DNA 1: CAATCTGAATTCCGGTCTCCC
DNA 2: TGGTGGCTACGACGGGATT
B38: UUGGAUU (DNA:RNA)
RNA: B1 RNA with C25U, A28G, G29A, G31U
DNA 1: CAATCTGAATTCCGGTCTCCC
DNA 2: TGGTGGCTACGACGGGATT

molecular target: T1, RBFOX1 RRM RbFoxmut (Fox-RRM*); assay: EMSA; HiTS-Eq, 1 nM pool, 10 min; buffer printed only for the single-RNA assays: 10 mM Tris pH 7.5, 150 mM NaCl, 3.4 mM EDTA, 0.001% NP-40, 30 C; details: tags: His6 N-terminal (pET28a); label: 5' 32P
Summary of the method: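 Purified RbFox RRM (wild type or mutant) was equilibrated for 10 min in 50 µL with 1 nM of a 5′-radiolabelled pool of RNA with 7 randomized nucleotides, its flanks annealed to DNA oligonucleotides, across increasing protein concentrations. Free RNA was separated by 8% native PAGE, excised, reverse-transcribed, PCR-barcoded and sequenced on an Illumina HiSeq 2500. Relative association constants came from read-count changes of each variant against the control reaction, normalised to the cognate motif.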

Row | Binder | binding signal
1 | B1 | 0.142 KA relative to UGCAUGU
2 | B2 | 0.0824 KA relative to UGCAUGU
3 | B3 | 0.0789 KA relative to UGCAUGU
4 | B4 | 0.0771 KA relative to UGCAUGU
5 | B5 | 0.0689 KA relative to UGCAUGU
6 | B6 | 0.0833 KA relative to UGCAUGU
7 | B7 | 0.104 KA relative to UGCAUGU
8 | B8 | 0.578 KA relative to UGCAUGU
9 | B9 | 0.371 KA relative to UGCAUGU
10 | B10 | 0.0949 KA relative to UGCAUGU
11 | B11 | 0.552 KA relative to UGCAUGU
12 | B12 | 0.0996 KA relative to UGCAUGU
13 | B13 | 0.118 KA relative to UGCAUGU
14 | B14 | 0.0609 KA relative to UGCAUGU
15 | B15 | 0.137 KA relative to UGCAUGU
16 | B16 | 0.0924 KA relative to UGCAUGU
17 | B17 | 0.13 KA relative to UGCAUGU
18 | B18 | 0.267 KA relative to UGCAUGU
19 | B19 | 0.1 KA relative to UGCAUGU

Row | Binder | binding signal
20 | B20 | 0.107 KA relative to UGCAUGU
21 | B21 | 0.0813 KA relative to UGCAUGU
22 | B22 | 0.727 KA relative to UGCAUGU
23 | B23 | 0.102 KA relative to UGCAUGU
24 | B24 | 0.136 KA relative to UGCAUGU
25 | B25 | 0.457 KA relative to UGCAUGU
26 | B26 | 0.244 KA relative to UGCAUGU
27 | B27 | 0.139 KA relative to UGCAUGU
28 | B28 | 0.14 KA relative to UGCAUGU
29 | B29 | 0.0702 KA relative to UGCAUGU
30 | B30 | 0.321 KA relative to UGCAUGU
31 | B31 | 0.0955 KA relative to UGCAUGU
32 | B32 | 0.61 KA relative to UGCAUGU
33 | B33 | 0.1 KA relative to UGCAUGU
34 | B34 | 1.04 KA relative to UGCAUGU
35 | B35 | 0.357 KA relative to UGCAUGU
36 | B36 | 0.118 KA relative to UGCAUGU
37 | B37 | 0.092 KA relative to UGCAUGU
38 | B38 | 0.106 KA relative to UGCAUGU
